The nature of experiment [1]: binders of probe aFSTL3 on microarray, primary screen, stem cell growth factor project, biochemical, small-molecule microarray, fluorescence 635/667 (AID 1064).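 Note: measures binding of the biotinylated anti-FSTL3 antibody to printed compounds.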 The conditions noted are these: higher = more signal.
Experiment [2] in a line: binders from COS7 lysate, DM2A8 probe, primary screen, torsin A project, cell lysate, small-molecule microarray, fluorescence 635/667 (AID 1065). The conditions noted are these: higher = more signal, COS7 lysate expressing mutant human TOR1A.
The nature of experiment [3]: binders of probe aFGF2 on microarray, primary screen, stem cell growth factor project, biochemical, small-molecule microarray, fluorescence 635/667 (AID 1067).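 Note: measures binding of biotinylated aFGF2 protein to printed compounds on slides; z-score merges feature fluorescence and signal-to-noise across triplicate slides.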 The conditions noted are these: higher = more signal.
A short description of experiment [4]: binders of probe aFGF10 on microarray, primary screen, stem cell growth factor project, biochemical, small-molecule microarray, fluorescence 635/667 (AID 1071).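 Note: score merges 667 nm spot intensity and signal to noise from triplicate slides.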 The conditions noted are these: higher = more signal.
Experiment [5] concerns the target Neurogenic locus notch homolog protein 2 (Homo sapiens) (UniProt Q04721). Description: Notch2 binders on small-molecule microarrays, primary screen, biochemical, small-molecule microarray, 635 nm fluorescence, stem cell growth factors (AID 1073). The conditions noted are these: Notch2 binding, higher = more signal.
The target in experiment [6] is Pro-neuregulin-1, membrane-bound isoform (Homo sapiens) (UniProt Q02297). Description: NRG1 binders on small-molecule microarrays, primary screen, psychiatric disease protein project, biochemical, small-molecule microarray, fluorescence 635/667 (AID 1075).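 Note: score combines 667 nm spot fluorescence with signal to noise.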 The conditions noted are these: NRG1 binding, 635 nm fluorescence, higher = more signal.
Pro-neuregulin-1, membrane-bound isoform (Homo sapiens), sequence (Q02297 whole entry, looked up, the tested form may be a part, canonical isoform): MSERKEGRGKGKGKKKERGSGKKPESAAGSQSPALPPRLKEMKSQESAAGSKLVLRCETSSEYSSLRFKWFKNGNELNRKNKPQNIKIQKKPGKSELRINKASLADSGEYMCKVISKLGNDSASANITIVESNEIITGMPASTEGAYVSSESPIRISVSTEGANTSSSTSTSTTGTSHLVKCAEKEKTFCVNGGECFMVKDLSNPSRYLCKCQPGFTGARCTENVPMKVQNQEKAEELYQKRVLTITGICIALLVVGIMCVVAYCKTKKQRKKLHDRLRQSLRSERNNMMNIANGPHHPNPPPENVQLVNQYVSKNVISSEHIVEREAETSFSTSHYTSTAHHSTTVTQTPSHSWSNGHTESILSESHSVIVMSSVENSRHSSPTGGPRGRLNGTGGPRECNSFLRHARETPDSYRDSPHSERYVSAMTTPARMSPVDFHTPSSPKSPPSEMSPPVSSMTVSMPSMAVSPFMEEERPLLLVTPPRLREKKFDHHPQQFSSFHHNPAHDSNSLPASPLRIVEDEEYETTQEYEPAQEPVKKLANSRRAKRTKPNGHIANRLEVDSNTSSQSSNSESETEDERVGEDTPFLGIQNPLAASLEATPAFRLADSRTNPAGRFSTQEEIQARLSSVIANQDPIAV
Experiment [7] concerns Neuregulin-1 EGF-like domain. The experiment is described as follows: binders of neuregulin-1 EGF-like domain, primary screen, biochemical, small-molecule microarray, 635 nm fluorescence (AID 1081).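 Note: binding of the protein to compounds printed on small-molecule microarray slides.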 The conditions noted are these: small-molecule microarray binding, higher = more signal.
The nature of experiment [8]: FRG1 promoter luciferase signal modulators, primary screen, FRG1 inhibition for FSHD, cell-based, C2C12 myotubes, firefly/Renilla luciferase, luminescence (AID 1084). The conditions noted are these: higher = more signal, called active from +8 up or from −8 down.
Experiment [9] can be described thus: binders of probe aFST on microarray, primary screen, stem cell growth factor project, biochemical, small-molecule microarray, fluorescence 635/667 (AID 1086).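 Note: score merges 667 nm fluorescence with signal-to-noise of each printed compound spot.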 The conditions noted are these: higher = more signal.
Experiment [10] can be described thus: binders of probe aHhip on microarray, primary screen, stem cell growth factor project, biochemical, small-molecule microarray, fluorescence 635/667 (AID 1087).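 Note: score merges spot fluorescence at 667nm with spot signal to noise ratio.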 The conditions noted are these: higher = more signal.
In experiment [11] the test system is PRMT1 (protein arginine N-methyltransferase 1). The experiment is described as follows: PRMT1 binders on small-molecule microarrays, primary screen, biochemical, small-molecule microarray, 635 nm fluorescence (AID 1088).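 Note: binding of Prmt1 protein to compounds spotted on small-molecule microarray slides.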 The conditions noted are these: small-molecule microarray binding, higher = more signal.
Experiment [12] can be described thus: yeast growth modulation, basal conditions, primary screen, YJM789 clinical isolate, OD600, 24 h (AID 1089).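 Note: growth of clinical yeast isolate S. cerevisiae YJM 789 seeded 1000 cells per well; test concentration not given here.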 The conditions noted are these: S. cerevisiae YJM789 growth, higher = more signal, called active from +8 up or from −8 down.
Experiment [13] can be described thus: fission yeast growth modulation, primary screen, strain 972, OD600, 24 h, no modulator (AID 1090).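 Note: basal condition with compound alone and no growth modifier present; test concentration not given here.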 The conditions noted are these: S. pombe 972 growth, higher = more signal, called active from +8 up or from −8 down.
Experiment [14] is described as follows: S. cerevisiae growth modulation with rapamycin, primary screen, strain BY4716, OD600, 96 h (AID 1091). Note: test concentration not given here. The conditions noted are these: higher = more signal, called active from +8 up or from −8 down.
For experiment [15], the target named is Torsin-1A-interacting protein 2 (Homo sapiens) (UniProt Q8NFQ8). Description: LULL1 binders on small-molecule microarray, primary screen, cell lysate, human LULL1 lysate, 635/667 nm fluorescence (AID 1092).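 Note: probe is lysate of COS7 cells overexpressing human LULL1; score merges per-feature 667 nm fluorescence with signal-to-noise.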 The conditions noted are these: hLULL1 lysate binding, 635 nm fluorescence, higher = more signal.
Torsin-1A-interacting protein 2 (Homo sapiens), sequence (Q8NFQ8 whole entry, looked up): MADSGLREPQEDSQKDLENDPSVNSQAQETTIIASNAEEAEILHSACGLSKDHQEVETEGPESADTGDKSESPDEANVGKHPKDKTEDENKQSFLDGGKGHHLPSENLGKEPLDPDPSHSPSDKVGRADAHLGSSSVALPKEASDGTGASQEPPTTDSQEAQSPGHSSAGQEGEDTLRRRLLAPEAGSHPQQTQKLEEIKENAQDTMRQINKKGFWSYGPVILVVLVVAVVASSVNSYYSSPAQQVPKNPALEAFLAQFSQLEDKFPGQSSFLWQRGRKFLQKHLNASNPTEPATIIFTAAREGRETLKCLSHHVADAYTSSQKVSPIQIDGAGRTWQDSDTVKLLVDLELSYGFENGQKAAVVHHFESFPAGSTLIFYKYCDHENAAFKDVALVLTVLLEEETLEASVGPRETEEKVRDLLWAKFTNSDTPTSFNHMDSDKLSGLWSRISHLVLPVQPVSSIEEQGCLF
Experiment [16] is described as follows: E. coli growth modulation, two-sided OD650, primary screen, E. coli filamentation project, strain DRC41, 24 h (AID 1093).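 Note: MC1000 strain lacking acrAB efflux and sulA so SOS filamentation is blocked; test concentration not given here.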 The conditions noted are these: OD650, 24 h, higher = more signal, called active from +8 up or from −8 down.
Experiment [17] in a line: small-molecule microarray binders of probe aLefty2, primary screen, biochemical, biotinylated probe, 635/667 nm fluorescence (AID 1094).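 Note: score merges spot fluorescence near 667 nm with spot signal-to-noise ratio.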 The conditions noted are these: higher = more signal.
The test system of experiment [18] is Noggin (protein binding on small-molecule microarray). The experiment is described as follows: Noggin binders on small-molecule microarray, primary screen, biochemical, 635/667 nm fluorescence (AID 1095).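 Note: score merges 667 nm feature fluorescence with signal to noise over triplicate slides.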 The conditions noted are these: 635 nm fluorescence, higher = more signal.
The target in experiment [19] is Neurogenic locus notch homolog protein 3 (Homo sapiens) (UniProt Q9UM47). The experiment is described as follows: NOTCH3 binders on small-molecule microarray, primary screen, biochemical, 635/667 nm fluorescence (AID 1096). The conditions noted are these: NOTCH3 binding, 635 nm fluorescence, higher = more signal.
Neurogenic locus notch homolog protein 3 (Homo sapiens), sequence (Q9UM47 whole entry, looked up): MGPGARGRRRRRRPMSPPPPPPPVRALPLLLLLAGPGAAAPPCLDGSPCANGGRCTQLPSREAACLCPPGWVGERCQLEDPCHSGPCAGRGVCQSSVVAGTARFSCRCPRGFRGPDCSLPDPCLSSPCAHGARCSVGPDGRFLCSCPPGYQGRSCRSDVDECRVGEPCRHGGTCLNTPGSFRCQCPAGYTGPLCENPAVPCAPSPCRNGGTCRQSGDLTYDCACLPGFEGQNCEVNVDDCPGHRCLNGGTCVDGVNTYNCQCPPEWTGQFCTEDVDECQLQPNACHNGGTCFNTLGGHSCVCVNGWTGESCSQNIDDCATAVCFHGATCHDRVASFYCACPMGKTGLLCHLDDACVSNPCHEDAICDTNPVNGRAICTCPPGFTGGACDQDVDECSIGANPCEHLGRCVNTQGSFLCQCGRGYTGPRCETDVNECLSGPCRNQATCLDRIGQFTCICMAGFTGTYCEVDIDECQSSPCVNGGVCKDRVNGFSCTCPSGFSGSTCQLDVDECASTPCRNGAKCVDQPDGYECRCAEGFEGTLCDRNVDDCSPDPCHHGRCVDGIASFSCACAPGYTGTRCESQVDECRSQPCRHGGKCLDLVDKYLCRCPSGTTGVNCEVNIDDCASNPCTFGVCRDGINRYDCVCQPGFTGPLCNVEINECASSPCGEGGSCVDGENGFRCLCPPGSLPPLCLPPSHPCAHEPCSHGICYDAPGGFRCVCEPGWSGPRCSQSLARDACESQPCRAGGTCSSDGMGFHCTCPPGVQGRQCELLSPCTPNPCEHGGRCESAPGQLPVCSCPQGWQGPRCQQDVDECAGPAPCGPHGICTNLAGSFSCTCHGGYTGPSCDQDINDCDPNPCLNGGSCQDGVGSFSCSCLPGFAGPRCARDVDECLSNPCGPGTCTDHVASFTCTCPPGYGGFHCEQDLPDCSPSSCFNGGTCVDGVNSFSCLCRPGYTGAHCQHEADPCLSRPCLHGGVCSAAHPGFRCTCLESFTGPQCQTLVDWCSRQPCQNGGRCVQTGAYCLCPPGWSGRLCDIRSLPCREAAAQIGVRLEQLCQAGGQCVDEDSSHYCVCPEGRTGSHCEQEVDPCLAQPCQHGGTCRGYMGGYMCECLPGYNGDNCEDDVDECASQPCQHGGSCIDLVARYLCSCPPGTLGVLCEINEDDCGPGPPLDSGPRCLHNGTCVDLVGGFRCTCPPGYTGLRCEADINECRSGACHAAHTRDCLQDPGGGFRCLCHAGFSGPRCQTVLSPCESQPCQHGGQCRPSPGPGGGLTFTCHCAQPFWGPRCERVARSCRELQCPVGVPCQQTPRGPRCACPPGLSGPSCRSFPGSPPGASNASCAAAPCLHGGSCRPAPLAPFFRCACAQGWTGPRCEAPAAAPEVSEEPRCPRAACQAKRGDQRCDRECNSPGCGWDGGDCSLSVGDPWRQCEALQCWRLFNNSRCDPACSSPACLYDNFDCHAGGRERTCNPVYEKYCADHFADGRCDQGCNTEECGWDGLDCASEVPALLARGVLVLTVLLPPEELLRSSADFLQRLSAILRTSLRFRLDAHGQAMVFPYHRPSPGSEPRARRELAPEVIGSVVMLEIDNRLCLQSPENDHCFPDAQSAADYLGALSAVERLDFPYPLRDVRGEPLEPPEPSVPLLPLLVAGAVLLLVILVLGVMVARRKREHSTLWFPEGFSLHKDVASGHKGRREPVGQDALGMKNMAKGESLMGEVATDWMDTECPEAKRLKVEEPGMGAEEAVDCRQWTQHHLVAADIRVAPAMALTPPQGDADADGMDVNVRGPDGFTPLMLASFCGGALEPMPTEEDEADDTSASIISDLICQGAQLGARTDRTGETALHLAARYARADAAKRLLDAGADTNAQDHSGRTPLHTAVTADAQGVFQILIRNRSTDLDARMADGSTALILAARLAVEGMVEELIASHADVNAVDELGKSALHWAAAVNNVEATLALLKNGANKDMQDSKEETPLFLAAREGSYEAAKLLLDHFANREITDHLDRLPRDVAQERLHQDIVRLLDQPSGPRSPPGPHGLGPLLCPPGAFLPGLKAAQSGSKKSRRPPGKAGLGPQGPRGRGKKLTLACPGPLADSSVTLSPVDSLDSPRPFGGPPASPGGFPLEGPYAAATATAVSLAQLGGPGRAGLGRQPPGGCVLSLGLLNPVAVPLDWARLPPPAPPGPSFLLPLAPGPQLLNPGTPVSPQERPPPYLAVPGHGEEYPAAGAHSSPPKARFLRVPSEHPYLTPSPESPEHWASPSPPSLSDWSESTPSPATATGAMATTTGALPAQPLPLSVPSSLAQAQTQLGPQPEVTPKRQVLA
Experiment [20] can be described thus: small-molecule microarray binders of probe aEGFR, primary screen, biochemical, biotinylated probe, 635/667 nm fluorescence (AID 1097).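 Note: probe is a biotinylated anti-EGFR antibody binding compounds printed on slides; score combines fluorescence near 667 nm and signal to noise of each spot.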 The conditions noted are these: higher = more signal.

Molecules are shown by their SMILES. The source made the active and inactive calls.

For the compound `COCCOC(=O)N1C(=O)[C@@]2(c3cc(C#CCNC(N)=O)ccc31)[C@H](C(=O)NC[C@H](O)c1ccccc1)[C@H]1C(=O)O[C@H](c3ccccc3)[C@H](c3ccccc3)N1[C@@H]2c1ccc(O)cc1`, the composite z-score was 0.464 in experiment [1]; 0.256 in experiment [2]; -0.031 in experiment [3]; 0.462 in [4]; -0.26 in experiment [5]; 0.8 in experiment [6]. The composite z-score in experiment [7] was 0.442; in experiment [9], 0.24; in experiment [10] it was -0.191; in [11], 1.54; in experiment [15] it was 1.5; in experiment [17] it was -0.104. The values for the composite z-score in experiment [18], in experiment [19] and in experiment [20] were 0.737, 0.698 and -0.132, respectively. Also, the z-score in experiment [8] is 0.803 (inactive); in [12], -0.124 (inactive); in experiment [13] it was -2.42 (inactive); in experiment [14] it was 0.893 (inactive); in experiment [16], 2 (inactive).

In the case of `COc1ccc(C(=O)Nc2cccc(CN3C(=O)[C@@]4(O[C@@H](CCO)[C@H]([Si](C)(C)c5ccc(OC)cc5)[C@H]4C)c4ccccc43)c2)cc1`, the composite z-score was 0.457 in experiment [1]; -0.0176 in [2]; -0.0784 in experiment [3]; 0.19 in experiment [4]; 0.0782 in experiment [5]; -0.0498 in experiment [6]. The composite z-score in experiment [7] is 0.984; in [9] it was 0.0018; in experiment [10], -0.216; in experiment [11], 0.95; in experiment [15], 1.35; in experiment [17], 0.0005. In addition, the composite z-score in experiment [18] is 0.297; in [19] it was 0.0772; in [20], -0.155. Also, the z-score in experiment [8] was -3.53 (inactive); in experiment [12], 0.324 (inactive); in [13] it was -9.44 (active); in experiment [14], 0.2 (inactive); in [16], 1.68 (inactive).

As to `C=CCN1C(=O)[C@@]2(O[C@@H](CCO)[C@H]([Si](C)(C)c3ccc(OC)cc3)[C@H]2C)c2cc(N3C(=O)c4cccc5cccc3c45)ccc21`, the composite z-score in experiment [1] was -0.149; in experiment [2], 0.0485; in experiment [3] it was -0.113; in experiment [4], 0.349; in [5] it was 0.24; in [6], 0.769. The composite z-score is 0.876 in experiment [7]; -0.169 in [9]; -0.0994 in experiment [10]; 1.18 in experiment [11]; 1.15 in experiment [15]; -0.156 in [17]. Also, the composite z-score in [18] was -0.106; in [19], -0.0485; in [20] it was -0.147. Moreover, the z-score in [8] was -1.42 (inactive); in [12] it was 2.89 (inactive); in experiment [13], 1.89 (inactive); in experiment [14], 36.3 (active); in experiment [16] it was 1.93 (inactive).

As to `COc1ccc(C#Cc2ccc3c(c2)[C@]2(C(=O)N3)[C@H](c3ccc(O)cc3)N3[C@H](c4ccccc4)[C@H](c4ccccc4)OC(=O)[C@H]3[C@@H]2C(N)=O)cc1`, the composite z-score in [1] is 0.573; in experiment [2], 0.395; in experiment [3], 0.0519; in experiment [4], 0.889; in experiment [5], -0.695; in experiment [6], 1.68. In addition, the composite z-score in [7] was 0.785; in experiment [9], -0.235; in experiment [10], -0.24; in experiment [11], 0.632; in experiment [15], 2.14; in experiment [17] it was -0.2. In addition, the composite z-score is -0.877 in experiment [18], -0.854 in experiment [19] and -0.401 in experiment [20]. The z-score in experiment [8] was 0.532 (inactive); in experiment [12], 1.46 (inactive); in experiment [13], -1.02 (inactive); in experiment [14], 2.73 (inactive); in experiment [16], 1.68 (inactive).

On to `COc1ccc([Si](C)(C)[C@@H]2[C@@H](CC(=O)N3CCC[C@H]3CO)O[C@]3(C(=O)N(Cc4ccc(N5CCC5=O)cc4)c4ccccc43)[C@H]2C)cc1`, for which the composite z-score in experiment [1] was -0.142; in experiment [2], 0.783; in experiment [3], -0.071; in experiment [4], 0.66; in experiment [5], 0.747; in [6], 0.583. Moreover, the composite z-score is 1.07 in [7]; 0.187 in experiment [9]; 0.245 in [10]; 1.55 in experiment [11]; 2.12 in experiment [15]; -0.166 in [17]. The composite z-score was found to be 1.16 in experiment [18], 0.708 in experiment [19] and 0.0408 in [20]. For the same compound, the z-score in [8] is -1.17 (inactive); in experiment [12] it was -0.556 (inactive); in [13], -0.228 (inactive); in experiment [14], -0.69 (inactive); in experiment [16], 0.673 (inactive).
